The results in this text go back to PubChem BioAssay (NCI).

Values joined by “and” are separate entries in the source; they are usually repeats but may differ in a detail not shown here. Equal values may be shown once. This is part of a sample that, as a whole, favours compounds with a hit. Of some 79,000 tested, about 15% had one in any assay. Where a structure was tested more than once in an assay, its records may differ in their call. Active and inactive are the calls of the source. Rule as the data show it: active = growth inhibition above about 70%; inactive = the rest.

Test [1] in a line: NCI Yeast Anticancer Drug Screen. Data for the rad50 strain (AID 155).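 Also: 0% = growth of vehicle-only cultures of the same strain.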 The conditions noted are these: S. cerevisiae rad50 strain growth inhibition, stronger effect = higher value. The method in brief:
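Genetically altered yeast (DNA repair pathway); compound treatment; growth inhibition vs vehicle ctrl.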

Test [2] in a line: NCI Yeast Anticancer Drug Screen. Data for the mec2-1 strain (AID 157). To be noted: S. cerevisiae mec2-1 strain, stronger effect = higher value. The essentials:
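Growth inhibition is read against vehicle-treated controls after compound exposure of the mec2-1 yeast strain, which is defective in DNA damage repair or cell cycle control.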

Test [3] is described as follows: NCI Yeast Anticancer Drug Screen. Data for the sgs1 mgt1 strain (AID 161).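 Also: 0% = growth of cultures given vehicle only.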 The conditions noted are these: S. cerevisiae sgs1 mgt1 strain, stronger effect = higher value. The essentials: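 This yeast growth screen uses a strain with defined DNA-repair lesions; compound-treated growth is compared with vehicle-treated growth.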
The nature of test [4]: NCI Yeast Anticancer Drug Screen. Data for the cln2 rad14 strain (AID 165).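 Also: 0% = growth equal to vehicle treated cultures.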 To be noted: S. cerevisiae cln2 rad14 strain, stronger effect = higher value. The method in brief:
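Growth inhibition, relative to vehicle-treated controls, is the read-out. The test organism is a yeast strain with defined genetic alterations, cln2 rad14.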

Test [5] can be described thus: NCI Yeast Anticancer Drug Screen. Data for the bub3 strain (AID 167). To be noted: S. cerevisiae bub3 mutant strain, stronger effect = higher value. The essentials: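 Yeast carrying a defined mutation is treated with each compound, and growth is compared with that of vehicle-exposed cells to give inhibition.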
Test [6] can be described thus: NCI Yeast Anticancer Drug Screen. Data for the wt2 strain (AID 169).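 Also: 0% = growth of vehicle-treated yeast cultures.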 To be noted: S. cerevisiae wt2 strain growth inhibition, stronger effect = higher value. The essentials:
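Compound exposure of yeast; growth compared with vehicle controls; inhibition reported.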

The nature of test [7]: NCI Yeast Anticancer Drug Screen. Data for the mlh1 rad18 strain (AID 175). To be noted: S. cerevisiae mlh1 rad18 strain growth inhibition, stronger effect = higher value. The essentials:
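Cells of a genetically altered yeast strain, deficient in DNA damage repair, were treated with compound. Their growth was then compared with that of vehicle-treated cultures to give inhibition.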

[8] abbreviates: at 5.0 µM (retest, dose inferred, filed as 0.5).
Setting [9] is: at 50.0 µM (retest, dose inferred, filed as 5.0).

Consider `CC[N+](C)(C)c1ccccc1`, for which the growth inhibition in test [1] (setting [8]) is 42% (inactive); in test [1] (setting [9]), 90% (active); in test [1] (at 50.0 µM), 61.8% (inactive); in test [2] (setting [8]) it was 48% (inactive); in test [2] (setting [9]), 93% (active); in test [2] (at 50.0 µM), 26.7% (inactive). The growth inhibition in test [3] (setting [8]) is -40% (inactive); in test [3] (setting [9]), 1% (inactive); in test [3] (at 50.0 µM), 48.2% (inactive); in test [4] (setting [8]) it was 46% (inactive); in test [4] (setting [9]) it was 24% (inactive); in test [4] (at 50.0 µM), 17.9% (inactive). In addition, the growth inhibition was -1% (inactive) in test [5] (setting [8]); 28% (inactive) in test [5] (setting [9]); 74.2% (active) in test [5] (at 50.0 µM); -24% (inactive) in test [6] (at 1.2 µM); -23% (inactive) in test [6] (at 3.7 µM); -25% (inactive) in test [6] (at 11.0 µM). In addition, the growth inhibition was -16% (inactive) in test [6] (at 33.0 µM); -24% (inactive) in test [6] (at 100.0 µM); 45% (inactive) in test [7] (setting [8]); 82% (active) in test [7] (setting [9]); 28.9% (inactive) in test [7] (at 50.0 µM).
`CCCCCC(C)c1ccc(O)c(C)c1` (stereo unspecified): the growth inhibition in test [1] (setting [8]) was 49% (inactive); in test [1] (setting [9]), 94% (active); in test [1] (at 50.0 µM), 81.7% (active); in test [2] (setting [8]), 49% (inactive); in test [2] (setting [9]) it was 95% (active); in test [2] (at 50.0 µM), 56.2% (inactive). Also, the growth inhibition in test [3] (setting [8]) was -10% (inactive); in test [3] (setting [9]) it was 43% (inactive); in test [3] (at 50.0 µM), 68.9% (inactive); in test [4] (setting [8]), 41% (inactive); in test [4] (setting [9]), 75% (active); in test [4] (at 50.0 µM), 61.7% (inactive). Also, the growth inhibition was 32% (inactive) in test [5] (setting [8]); 55% (inactive) in test [5] (setting [9]); 86.1% (active) in test [5] (at 50.0 µM); 4% (inactive) in test [6] (at 1.2 µM); -2% (inactive) in test [6] (at 3.7 µM); -6% (inactive) in test [6] (at 11.0 µM). Moreover, the growth inhibition in test [6] (at 33.0 µM) is 0% (inactive); in test [6] (at 100.0 µM), 99% (active).
`C[N+]1(Cc2ccc(Cl)c(Cl)c2)CCCC1C1CCCN(Cc2ccc(Cl)c(Cl)c2)C1` (stereo unspecified): the growth inhibition in test [1] (setting [8]) is -4% (inactive); in test [1] (setting [9]), 51% (inactive); in test [1] (at 50.0 µM) it was 6.55% (inactive) and -11.7% (inactive); in test [2] (setting [8]), -2% (inactive); in test [2] (setting [9]) it was 59% (inactive); in test [2] (at 50.0 µM) it was -3.95% (inactive) and 3.6% (inactive). In addition, the growth inhibition in test [3] (setting [8]) is 3% (inactive); in test [3] (setting [9]) it was 80% (active); in test [3] (at 50.0 µM) it was 5.3% (inactive) and 14% (inactive); in test [4] (setting [8]), -11% (inactive); in test [4] (setting [9]), 27% (inactive); in test [4] (at 50.0 µM), -15.3% (inactive) and 42.5% (inactive). For the same molecule, the growth inhibition in test [5] (setting [8]) is -1% (inactive); in test [5] (setting [9]) it was 61% (inactive); in test [5] (at 50.0 µM), 22.2% (inactive) and 15.3% (inactive).
Consider `C[n+]1c2cc(N)ccc2cc2ccc(N)cc21`, for which the growth inhibition is 55% (inactive) and 100% (active) in test [1] (setting [8]); 98% (active) and 99% (active) in test [1] (setting [9]); 97.4% (active) and 75.2% (active) in test [1] (at 50.0 µM); 11% (inactive) and 100% (active) in test [2] (setting [8]); 99% (active) and 100% (active) in test [2] (setting [9]); 75.3% (active) and 79% (active) in test [2] (at 50.0 µM). In addition, the growth inhibition was 3% (inactive) and -17% (inactive) in test [3] (setting [8]); 97% (active) and 44% (inactive) in test [3] (setting [9]); 67.9% (inactive) and 78.2% (active) in test [3] (at 50.0 µM); 10% (inactive) and 35% (inactive) in test [4] (setting [8]); 97% (active) and 64% (inactive) in test [4] (setting [9]); 53.9% (inactive) and 39.6% (inactive) in test [4] (at 50.0 µM). The growth inhibition in test [5] (setting [8]) was -1% (inactive) and -18% (inactive); in test [5] (setting [9]), 99% (active) and 88% (active); in test [5] (at 50.0 µM), 86.5% (active) and 81.6% (active); in test [6] (at 1.2 µM) it was -6% (inactive); in test [6] (at 3.7 µM) it was -12% (inactive); in test [6] (at 11.0 µM), 4% (inactive). The growth inhibition in test [6] (at 33.0 µM) is 25% (inactive); in test [6] (at 100.0 µM), 84% (active); in test [7] (setting [8]), 28% (inactive) and 100% (active); in test [7] (setting [9]) it was 97% (active) and 100% (active); in test [7] (at 50.0 µM), 91.3% (active) and 83.5% (active).
For the molecule `Cc1nc(N=C(N)N)nc2ccc3ccccc3c12`, the growth inhibition in test [1] (setting [8]) is 39% (inactive); in test [1] (setting [9]), 38% (inactive); in test [1] (at 50.0 µM) it was 80.8% (active); in test [2] (setting [8]) it was 43% (inactive); in test [2] (setting [9]), 69% (inactive); in test [2] (at 50.0 µM) it was 37.9% (inactive). For the same molecule, the growth inhibition in test [3] (setting [8]) was -13% (inactive); in test [3] (setting [9]), 98% (active); in test [3] (at 50.0 µM), 64.7% (inactive); in test [4] (setting [8]), 62% (inactive); in test [4] (setting [9]), 99% (active); in test [4] (at 50.0 µM), 34.8% (inactive). Further, the growth inhibition in test [5] (setting [8]) is -14% (inactive); in test [5] (setting [9]) it was 96% (active); in test [5] (at 50.0 µM), 63.9% (inactive); in test [6] (at 1.2 µM), 6% (inactive); in test [6] (at 3.7 µM), 12% (inactive); in test [6] (at 11.0 µM), 0% (inactive). Moreover, the growth inhibition is 30% (inactive) in test [6] (at 33.0 µM); 97% (active) in test [6] (at 100.0 µM); 28% (inactive) in test [7] (setting [8]); 34% (inactive) in test [7] (setting [9]); 69.6% (inactive) in test [7] (at 50.0 µM).
Turning to `CCCCCCCCCCCCN`, the growth inhibition in test [1] (setting [8]) is 71% (active); in test [1] (setting [9]), 99% (active); in test [1] (at 50.0 µM), 77.5% (active); in test [2] (setting [8]), 65% (inactive); in test [2] (setting [9]) it was 99% (active); in test [2] (at 50.0 µM), 45% (inactive). The growth inhibition in test [3] (setting [8]) was -4% (inactive); in test [3] (setting [9]) it was 98% (active); in test [3] (at 50.0 µM), 81.8% (active); in test [4] (setting [8]) it was 73% (active); in test [4] (setting [9]) it was 100% (active); in test [4] (at 50.0 µM), 26.6% (inactive). The growth inhibition in test [5] (setting [8]) was 56% (inactive); in test [5] (setting [9]) it was 98% (active); in test [5] (at 50.0 µM) it was 79.7% (active); in test [6] (at 1.2 µM) it was -14% (inactive); in test [6] (at 3.7 µM), -21% (inactive); in test [6] (at 11.0 µM) it was -9% (inactive). The growth inhibition in test [6] (at 33.0 µM) was -5% (inactive); in test [6] (at 100.0 µM), 97% (active); in test [7] (setting [8]) it was 70% (active); in test [7] (setting [9]), 100% (active); in test [7] (at 50.0 µM), 72.2% (active).
With `COc1nc(N)c(NC2OCC(O)C(O)C2O)c(=O)n1C` (stereo unspecified), the growth inhibition in test [1] (at 50.0 µM) was -32.8% (inactive) [middle of 5 runs].
As for `CCC(C)c1ccc(O)c(C(C)CC)c1` (stereo unspecified), the growth inhibition is 40% (inactive) in test [1] (setting [8]); 98% (active) in test [1] (setting [9]); 58.9% (inactive) in test [1] (at 50.0 µM); 57% (inactive) in test [2] (setting [8]); 98% (active) in test [2] (setting [9]); 30.3% (inactive) in test [2] (at 50.0 µM). For the same molecule, the growth inhibition in test [3] (setting [8]) was -26% (inactive); in test [3] (setting [9]) it was 72% (active); in test [3] (at 50.0 µM), 45.8% (inactive); in test [4] (setting [8]), 15% (inactive); in test [4] (setting [9]), 60% (inactive); in test [4] (at 50.0 µM), 27.8% (inactive). In addition, the growth inhibition is 38% (inactive) in test [5] (setting [8]); 63% (inactive) in test [5] (setting [9]); 68.7% (inactive) in test [5] (at 50.0 µM); -3% (inactive) in test [6] (at 1.2 µM); -13% (inactive) in test [6] (at 3.7 µM); -11% (inactive) in test [6] (at 11.0 µM). Besides, the growth inhibition was -1% (inactive) in test [6] (at 33.0 µM); 98% (active) in test [6] (at 100.0 µM); 44% (inactive) in test [7] (setting [8]); 99% (active) in test [7] (setting [9]); 58.9% (inactive) in test [7] (at 50.0 µM).
